# Assay outcomes: PubChem BioAssay, National Center for Advancing Translational Sciences (NCATS)
# RORgamma inh = qHTS for inhibitors of ROR gamma transcriptional activity; AID 2551, 2010; Potency, µM (doses to about 53.6 µM), for the others: top-dose activity change, negative = inhibition, most hits filed as inhibitors; 310,000 tested, 5.4% active; Nuclear receptor ROR-gamma (Mus musculus), P51450; Drosophila S2 Gal4-RORgamma UAS-luciferase reporter, 20 h; note: % is set by controls: 0 for no effect and ±100 for the full control effect; nearly all actives have a fitted effect of over 60% in size
#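 Stably transfected Drosophila Schneider cells are the test system, with ROR gamma fused to Gal4 and luciferase under UAS control; luminescence is read after 20 hr of 700 uM copper sulfate induction at ambient temperature.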
# VP16 counter = VP16 counterscreen qHTS for inhibitors of ROR gamma transcriptional activity; Drosophila S2 Gal4-VP16 UAS-luciferase, luminescence, 20 h; Potency, µM (highest dose often 53.6 µM), inactives show top-dose activity, negative = inhibition, actives largely listed as inhibitors; 310,000 tested, 3.5% active;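 note: Gal4-VP16 expression switched on by copper sulfate through the metallothionein promoter; % is set by controls: 0 for no effect and ±100 for the full control effect; nearly all actives have a fitted effect of over 50% in size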
# HEK293 tox = qHTS of GLP-1 Receptor Inverse Agonists: Cytotox Screen | HEK293 cAMP-luciferase reporter cells, luminescence, 24 h | Potency, µM (doses to about 38.3 µM), without a hit: top-dose activity change, negative = inhibition, hits mostly inhibitors | 410,000 tested, 0.13% active;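 note: loss of luciferase light is scored as toxicity; % is set by controls: 0 for no effect and ±100 for the full control effect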
#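 Step one: seed cells (200 cells/uL, DMEM with 10% Nu serum, 1% pen-strep). Step two: 12-hour incubation at 37 deg C. Step three: pin 23 nL compound, incubate 24 hr. Step four: add luciferase reagent, read luminescence 12 min later.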
# GLP-1R agonist = qHTS of GLP-1 Receptor Agonists; 380,000 tested, 0.007% active; Glucagon-like peptide 1 receptor (Homo sapiens), P43220; HEK293 GLP-1R CRE-luciferase, luminescence, 4-6 h; cells express a hypersensitive GLP-1R form; Potency, µM (top dose mostly 45.6 µM), for the others: at the top dose activation, hits mostly activators; note: % of control where 0% means no effect
# Target sequence (P43220 whole entry, looked up): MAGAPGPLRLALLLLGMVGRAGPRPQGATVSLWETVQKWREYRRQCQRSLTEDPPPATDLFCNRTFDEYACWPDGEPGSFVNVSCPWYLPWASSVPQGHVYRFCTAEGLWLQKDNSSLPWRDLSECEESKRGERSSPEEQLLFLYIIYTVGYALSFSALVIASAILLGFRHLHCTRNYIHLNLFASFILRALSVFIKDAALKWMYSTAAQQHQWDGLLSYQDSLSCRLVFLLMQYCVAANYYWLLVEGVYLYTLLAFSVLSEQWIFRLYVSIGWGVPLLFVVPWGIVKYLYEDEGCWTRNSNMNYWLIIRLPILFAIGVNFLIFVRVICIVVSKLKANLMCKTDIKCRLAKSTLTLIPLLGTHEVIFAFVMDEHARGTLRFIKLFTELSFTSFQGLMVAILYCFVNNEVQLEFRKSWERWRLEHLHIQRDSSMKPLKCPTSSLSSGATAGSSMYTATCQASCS
# GLP1R inv ag = qHTS of GLP-1 Receptor Inverse Agonists (Inhibition Mode); Glucagon-like peptide 1 receptor (Homo sapiens), P43220; HEK293 GLP-1R CRE-luciferase, luminescence, 24 h; GLP-1R form is constitutively active; Potency, µM (titrated, usually from 38.3 µM), inactives show top-dose activity change, negative = inhibition, actives largely listed as inhibitors; 410,000 tested, 1.6% active; note: % is set by controls: 0 for no effect and ±100 for the full control effect; nearly all actives have a fitted effect of over 55% in size
#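 Constitutively active GLP-1R drives a cAMP-responsive luciferase in stably transfected HEK293 cells; test compounds are added after overnight (12 h) attachment and left 24 hr, and signal loss in luminescence marks inhibition.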
# * hit, by the source's call; ? = inconclusive; · = not tested or not shown; [ ] = dose if it differs, or a comment. An excerpt weighted towards active compounds, which were near 5.9% of everything screened. Calls come from the whole dose curve; as a rule, active = well fitted curve in the direction sought with a large enough effect; inconclusive = small, poorly fitted or top-dose-only effect, or another doubt; inactive = no such curve, though single readings can be large; an effect the other way counts as inactive or inconclusive. Potency is the fitted concentration of half-maximal effect.
SMILES,RORgamma inh,VP16 counter,HEK293 tox,GLP-1R agonist,GLP1R inv ag
CCOc1ccccc1C(=O)N(Cc1ccc(N(C)C)cc1)CC1CCCO1 (stereo not given),·,·,-9%,·,-10%
CC1CN(C(=S)Nc2cccc(Cl)c2Cl)CC(C)O1 (stereo not given),18µM*,?,6%,-5%,-29%
C=CCc1ccc(O)c(-c2ccc(O)c(CC=C)c2)c1,?,22µM*,-22%,1%,?
CN1C/C(=C/c2ccsc2)C(=O)/C(=C/c2ccsc2)C1,-97%,?,?,3%,?
COc1ccccc1-c1cn(-c2ccccc2)c(=S)[nH]1,2.8µM*,5.6µM*,-12%,-5%,?
CCC(Oc1ccc(F)cc1)C(=O)Nc1nc2c(s1)CCCC2 (stereo not given),·,·,-6%,·,?
Cc1ccccc1NC1=NC(=S)N(c2ccccc2)C12CCCCC2,3.5µM*,?,?,-13%,?
COc1ccccc1NC(=S)NC1CCCCCC1,6.3µM*,4µM*,?,3%,?
COc1ccc(NS(=O)(=O)c2ccc(-c3cnc(C4CC4)o3)cc2)cc1OC,?,7.1µM*,-27%,12%,?
CCOC(=O)C(=NCC1CCCO1)NNc1cc(Cl)ccc1Cl (stereo not given),10%,-7%,5%,20%,11µM*
CCCOC(=O)c1ccc(Oc2cn[nH]c2-c2ccc(OCC)cc2O)cc1,10µM*,?,?,-26%,10µM*
Cc1cc(S(=O)(=O)Nc2nc(CN3CCOCC3)nc3sc4c(c23)CCC4)cc(C)c1C,·,·,12%,-17%,-6%
Fc1ccc(-c2noc3ncnc(Nc4ccc(F)cc4F)c23)cc1,·,·,11%,·,4%
Cc1cc(N2CCOCC2)n2ncc(-c3ccccc3)c2n1,?,13µM*,-11%,-14%,?
CCN(c1ccccc1)S(=O)(=O)c1c(-c2ccc(C)cc2)csc1C(=O)OC,·,·,1%,·,?
Cc1ccccc1NC1=NCC(c2ccc([N+](=O)[O-])cc2)S1 (stereo not given),?,22µM*,4%,-1%,-30%
CC1CCCN(S(=O)(=O)c2ccc(N3CCCCS3(=O)=O)cc2)C1 (stereo not given),·,·,-13%,·,1%
O=C(Nc1ccc(OC(F)F)cc1)c1ncc(Cl)c(Cl)c1Cl,5µM*,-15%,3%,8%,0%
COc1cc(OC)cc(C(=O)Nc2cccc(-c3cn4ccsc4n3)c2)c1,·,·,-19%,·,-24%
COc1cc(CNCCc2c[nH]c3ccccc23)ccc1OCc1ccccc1F,?,?,7%,-16%,7.9µM*
CCCN(C(=O)Cn1cnc2onc(-c3ccc(F)cc3)c2c1=O)c1cccc(Cl)c1,·,·,13%,4%,12%
Cc1c(NC(=S)N/N=C/C=C/c2ccc([N+](=O)[O-])cc2)c(=O)n(-c2ccccc2)n1C,3.2µM*,11µM*,?,1%,-4%
Cc1ccc(C)c(CS(=O)(=O)c2cn(CC(=O)N(C(C)C)C(C)C)c3ccccc23)c1,·,·,-7%,·,-10%
CC(C)CC(=O)NC(=S)Nc1ccc(N2CCOCC2)cc1,28µM*,?,-3%,10%,-12%
O=C(NCC(c1ccco1)N1CCc2ccccc21)C(=O)Nc1ccc(F)cc1F (stereo not given),·,·,-1%,-5%,4µM*
SMILES,RORgamma inh,VP16 counter,HEK293 tox,GLP-1R agonist,GLP1R inv ag
O=S1(=O)CCS(=O)(=O)C1c1ccccc1,·,·,?,-9%,11µM*
Cc1ccccc1OCCCCCn1ccnc1,11µM*,-6%,4%,-6%,3%
c1ccc2sc(NN=C3CCCCCC3)nc2c1,4µM*,?,-24%,7%,?
NC(N)=Nc1nc(C2COc3ccccc3O2)cs1 (stereo not given),?,-27%,-24%,2%,?
Cc1ccc2nc(NC(=O)CCCc3nc4ccccc4s3)sc2c1,19%,15%,-6%,-1%,?
CCOc1ccc(-c2nnc(SCC(=O)NC(C)CC)nc2-c2ccc(OCC)c(OC)c2)cc1OC (stereo not given),·,·,1%,·,44%
CC(C)NC(=S)N/N=C/c1ccccc1[N+](=O)[O-],1.8µM*,5.6µM*,13%,0%,10%
COc1ccc(-n2ccn3c(CC(C)(C)CC(=O)O)nnc3c2=O)cc1,·,·,13%,-1%,0%
N#Cc1c(N)nc(SCC(=O)OCc2ccccc2)c(C#N)c1-c1ccco1,0%,2%,-3%,17%,5%
Cc1nnc(N/N=C/c2ccc(-c3ccccc3F)o2)n1N,7.9µM*,?,3%,0%,24%
Cc1nc2ccc(NS(=O)(=O)c3ccc(F)c(C)c3)cc2[nH]1,?,7.1µM*,-27%,-2%,-16%
COc1cccc(C(Nc2ccccc2)c2ccc3ccc(C)nc3c2O)c1 (stereo not given),·,·,-7%,·,?
COc1cc(OC)cc(C(=O)NCCc2csc(-c3ccc(C(F)(F)F)cc3)n2)c1,·,·,2%,·,10µM*
COc1ccc(CC(=O)Nc2cccc(-c3nnc(-c4cccc(C)c4)o3)c2)cc1OC,?,7.9µM*,-10%,-19%,0%
C=C1C(=O)OC2C[C@@]3(C)CCCC(=C)[C@@H]3CC12 (stereo not given in full),?,-29%,·,·,·
CSc1ccc(CCNC(=O)C2=C(C)C(=O)OC23CCCCC3)cc1,·,·,1%,·,5%
CCOC(=O)c1ccc(NC(=O)CCn2c(=O)c3cccn3c3cccnc32)cc1,·,·,-14%,·,16%
C=C1C(=O)[C@]23C[C@H]1CCC2[C@]1(C)CCC[C@@](C)(C(=O)O)C1C[C@@H]3O (stereo not given in full),·,·,?,-12%,1.8µM*
C/C(=N\NC(=O)C(N)=O)c1cccc([N+](=O)[O-])c1,0%,-4%,2%,4%,36%
C[C@H](NC(=O)Cc1cc(F)cc(F)c1)C(=O)N[C@@H](C(=O)OC(C)(C)C)c1ccccc1,9%,-6%,·,·,·
S=C(NNC(=S)Nc1ccccc1)Nc1ccccc1,-16%,?,-4%,8%,16%
COc1cc(C2CC(=O)N(c3ccccc3)C3=C2C(=O)OC3)cc(OC)c1OC (stereo not given),·,·,8%,·,10%
